Records with an inconclusive call do not appear. Activity calls are given as the source filed them. Unless noted, calls come from the whole dose curve; as a rule, active = well fitted curve in the direction sought with a large enough effect in the repeat runs; inconclusive = weak or mixed curves; inactive = no such curve, though single readings can be large; an effect the other way counts as inactive or inconclusive.

The nature of test [1]: qHTS assay to identify small molecule agonists of the peroxisome proliferator-activated receptor delta (PPARd) signaling pathway - cell viability counter screen (AID 743211). Note: nearly all actives have a fitted effect of over 55% in size. The conditions noted are these: PPARd-bla HEK293H viability, CellTiter-Glo luminescence, 17 h; series mostly up to 62.6 µM. The method in brief:
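Read-out: CellTiter-Glo luminescence, 30 min RT, measured in the same wells as the beta-lactamase reporter. Cells: GeneBLAzer PPAR delta UAS-bla HEK293H, 3000 cells/well, compound exposure 17 h at 37C.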
Background: Quantitative high-throughput screening tests each substance at several concentrations.

Test [2] has as its target Peroxisome proliferator-activated receptor delta (Homo sapiens) (UniProt Q03181). Nature of the test: qHTS assay to identify small molecule agonists of the peroxisome proliferator-activated receptor delta (PPARd) signaling pathway (AID 743212; calls by dose curve). The conditions noted are these: HEK293H PPARd-UAS-bla, beta-lactamase FRET ratio, 17 h; series mostly up to 62.6 µM. In outline:
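Steps: seed PPARd-bla HEK293H cells; incubate 5 h, 37 C, 5% CO2; add compounds in DMSO; incubate, 37 C; add LiveBLAzer B/G FRET substrate; hold 2 h at room temperature; measure fluorescence.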

Test [3] is described as follows: qHTS assay to identify small molecule antagonists of the peroxisome proliferator-activated receptor delta (PPARd) signaling pathway - cell viability counter screen (AID 743213). Note: nearly all actives have a fitted effect of over 50% in size. The conditions noted are these: PPARd-bla HEK293H viability, CellTiter-Glo luminescence, 17 h; series mostly up to 62 µM. The method in brief:
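Agonist-stimulated (L165041, 300 nM final) HEK293H PPARd UAS-bla cells are exposed to compounds for 17 h at 37 C, and ATP-based luminescence (CellTiter-Glo) from the same wells reports cytotoxicity.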

Test [4] addresses Peroxisome proliferator-activated receptor delta (Homo sapiens) (UniProt Q03181). Nature of the test: qHTS assay to identify small molecule antagonists of the peroxisome proliferator-activated receptor delta (PPARd) signaling pathway (AID 743215; active = well fitted inhibition curve with a large enough effect in the signal ratio in the repeat runs, not every such curve was filed as active; the % refers to the signal ratio). The settings on record: HEK293H PPARd-UAS-bla, beta-lactamase FRET ratio, antagonist, 17 h; series mostly up to 62 µM. In outline:
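Here, a reporter line (HEK293H, beta-lactamase under a UAS) measures PPARd signaling. Compounds are tested against agonist L165041 at 300 nM final concentration over 17 h at 37 C, with fluorescence read after substrate.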

Test [5] in a line: qHTS assay to identify small molecule agonists of the farnesoid-X-receptor (FXR) signaling pathway - cell viability counter screen (AID 743218). Note: nearly all actives have a fitted effect of over 45% in size. Note: potency is the fitted concentration of half-maximal effect. The conditions noted are these: FXR-bla HEK293T viability, CellTiter-Glo luminescence, 16 h; series mostly up to 62.6 µM. In outline:
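Quantitative HTS counter screen measuring ATP-based viability via CellTiter-Glo luminescence in HEK 293T cells carrying a UAS-driven beta-lactamase reporter, after 16 h compound exposure at 37 C.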

A short description of test [6]: qHTS assay to identify small molecule antagonists of the farnesoid-X-receptor (FXR) signaling pathway - cell viability counter screen (AID 743221; active = well fitted cell-killing curve with a large enough effect in the repeat runs, not every such curve was filed as active; note: nearly all actives have a fitted effect of over 50% in size; note: potency is the fitted concentration of half-maximal effect). The conditions noted are these: FXR-bla HEK293T viability, CellTiter-Glo luminescence, 16 h; series mostly up to 62.6 µM. In outline:
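HEK 293T FXR-bla cells, 5 h pre-incubation; compound + CDCA 50 uM final, 16 h, 37 C; beta-lactamase FRET read first, then CellTiter-Glo luminescence, 30 min RT.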

The target in test [7] is Vitamin D3 receptor (Homo sapiens) (UniProt P11473). Nature of the test: qHTS assay to identify small molecule antagonists of the vitamin D receptor (VDR) signaling pathway (AID 743223; active = well fitted inhibition curve with a large enough effect in the signal ratio in the repeat runs, not every such curve was filed as active; the % refers to the signal ratio). The conditions noted are these: VDR-UAS-bla HEK293T, beta-lactamase FRET ratio, 16 h; series mostly up to 61 µM. In outline: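 Beta-lactamase reporter read-out: FRET substrate fluorescence after 2 h at room temperature, following 16 h exposure of VDR-bla cells to test compound plus 3 nM (final) 1alpha,25-dihydroxyvitamin D3 agonist at 37C.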
Chain of Vitamin D3 receptor (Homo sapiens) (P11473 whole entry, looked up): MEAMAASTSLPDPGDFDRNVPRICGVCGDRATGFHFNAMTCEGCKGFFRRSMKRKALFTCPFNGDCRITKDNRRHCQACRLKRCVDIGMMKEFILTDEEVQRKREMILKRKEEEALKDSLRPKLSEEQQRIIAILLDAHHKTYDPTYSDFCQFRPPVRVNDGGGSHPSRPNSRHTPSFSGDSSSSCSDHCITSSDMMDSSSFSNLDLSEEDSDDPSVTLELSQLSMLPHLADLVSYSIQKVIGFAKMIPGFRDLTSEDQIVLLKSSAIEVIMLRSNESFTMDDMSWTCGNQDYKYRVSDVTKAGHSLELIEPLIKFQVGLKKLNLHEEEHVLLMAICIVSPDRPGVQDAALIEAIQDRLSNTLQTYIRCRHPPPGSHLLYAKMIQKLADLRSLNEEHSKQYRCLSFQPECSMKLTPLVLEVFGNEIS

For test [8], the target named is Bile acid receptor (Homo sapiens) (UniProt Q96RI1). Nature of the test: qHTS assay to identify small molecule antagonists of the farnesoid-X-receptor (FXR) signaling pathway (AID 743217; active = well fitted inhibition curve with a large enough effect in the signal ratio in the repeat runs, not every such curve was filed as active; the % refers to the signal ratio). The settings on record: HEK293T FXR-UAS-bla, beta-lactamase ratio, CDCA-stimulated, 16 h; series mostly up to 62.6 µM. In outline: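 Test compounds are pin-transferred onto FXR-bla HEK 293T cells, then chenodeoxycholic acid is added at 50 uM final. After 16 h at 37 °C, LiveBLAzer B/G substrate is applied for 2 h at room temperature and fluorescence read.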
Chain of Bile acid receptor (Homo sapiens) (Q96RI1 whole entry, looked up): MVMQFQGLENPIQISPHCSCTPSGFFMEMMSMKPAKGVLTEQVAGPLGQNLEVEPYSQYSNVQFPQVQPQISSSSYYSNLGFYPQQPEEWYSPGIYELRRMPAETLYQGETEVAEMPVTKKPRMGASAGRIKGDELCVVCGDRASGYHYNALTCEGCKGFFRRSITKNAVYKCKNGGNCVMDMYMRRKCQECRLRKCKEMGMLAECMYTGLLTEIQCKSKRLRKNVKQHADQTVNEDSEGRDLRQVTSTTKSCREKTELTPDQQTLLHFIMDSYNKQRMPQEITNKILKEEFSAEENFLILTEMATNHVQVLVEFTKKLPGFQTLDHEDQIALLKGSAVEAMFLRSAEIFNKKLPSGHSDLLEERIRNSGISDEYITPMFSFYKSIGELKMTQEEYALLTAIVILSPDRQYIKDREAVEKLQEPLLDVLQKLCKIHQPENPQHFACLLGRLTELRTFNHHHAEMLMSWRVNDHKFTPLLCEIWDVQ

For test [9] the target is unchanged. Nature of the test: qHTS assay to identify small molecule agonists of the farnesoid-X-receptor (FXR) signaling pathway (AID 743220; active = well fitted activation curve with a large enough effect in the signal ratio in the repeat runs, not every such curve was filed as active; the % refers to the signal ratio). The conditions noted are these: HEK293T FXR-UAS-bla, beta-lactamase FRET ratio, 16 h; series mostly up to 62.6 µM. In outline: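 FXR-UAS-bla HEK 293T cells carrying a UAS-driven beta-lactamase reporter were plated for 5 h at 37C/5% CO2, then exposed to DMSO-dissolved Tox21 10K compounds for 16 h at 37C. A LiveBLAzer B/G FRET substrate was loaded for 2 h at room temperature before fluorescence reading.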

In test [10] the target is Vitamin D3 receptor (Homo sapiens) (UniProt P11473). Nature of the test: qHTS assay to identify small molecule agonists of the vitamin D receptor (VDR) signaling pathway (AID 743222; calls by dose curve). The settings on record: HEK293T VDR-UAS-bla, beta-lactamase FRET ratio, 16 h; series mostly up to 63.5 µM. The method in brief: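 Tox21 cell reporter format: VDR-bla line, 16 h compound exposure in 5% CO2 at 37C, then fluorescence intensity after 2 h with LiveBLAzer B/G FRET substrate.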

Chain of Peroxisome proliferator-activated receptor delta (Homo sapiens) (Q03181 whole entry, looked up): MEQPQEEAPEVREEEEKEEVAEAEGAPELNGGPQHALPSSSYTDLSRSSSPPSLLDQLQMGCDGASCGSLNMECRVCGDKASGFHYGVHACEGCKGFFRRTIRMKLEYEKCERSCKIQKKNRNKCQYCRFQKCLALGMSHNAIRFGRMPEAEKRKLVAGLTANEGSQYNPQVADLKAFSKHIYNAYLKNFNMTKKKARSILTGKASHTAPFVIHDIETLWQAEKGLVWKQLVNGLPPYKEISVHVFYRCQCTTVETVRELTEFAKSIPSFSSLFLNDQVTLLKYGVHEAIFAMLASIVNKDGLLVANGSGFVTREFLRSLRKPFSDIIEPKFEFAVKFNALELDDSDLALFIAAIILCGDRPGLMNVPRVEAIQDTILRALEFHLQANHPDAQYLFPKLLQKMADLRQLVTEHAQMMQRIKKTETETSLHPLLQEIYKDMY

Regarding `CCC(C(=O)OCCN(CC)CC)c1ccccc1` (stereo not drawn), the Potency result in test [1], in [2], in test [3], in [4], in test [5] and in [6] was “inactive” throughout. In addition, the result in [7] was inactive.

Consider `CNC(=S)NC`, for which the Potency result in [1], in [2], in test [3], in test [8] and in [9] was “inactive” each time. The Potency in [5] is 17.4 µM (active); in [6], 38.9 µM (active). In addition, in [10], the result was inactive.

As for `OCCSc1ccccc1`, the Potency entry in [1], in test [2], in test [3], in [4], in test [5] and in test [6] was “inactive” throughout. Moreover, in test [7], the result was inactive.

As for `C[C@]12CCC(=O)C=C1C=C[C@@H]1[C@@H]2CC[C@@]2(C)[C@H]1CC[C@@]21CCC(=O)O1`, the Potency entry in test [1], in [2], in test [3], in [4] and in test [6] was “inactive” throughout.

`CCOC(=O)/C=C/C(=O)O`: the Potency result in test [1], in test [2], in test [3] and in test [4] was “inactive” in each case. Also, the result in test [7] was inactive.

For `C[C@@H]1C[C@H]2[C@@H]3CCC4=CC(=O)C=C[C@]4(C)[C@@]3(F)[C@@H](O)C[C@]2(C)[C@@]1(O)C(=O)CO`, the Potency entry in test [1], in [2], in test [3], in test [4] and in [6] was “inactive” throughout.

Consider `O=C(/C=C/c1ccccc1)OCCCc1ccccc1`, for which the Potency entry in test [1], in [2], in test [3], in [4] and in test [6] was “inactive” throughout. The result in test [10] and in [7] was inactive.

With `CC(C)=CC=O`, the Potency entry in [1], in test [2], in test [3], in [4], in test [5] and in test [6] was “inactive” throughout. In test [7], the outcome was inactive.

As to `C=C(C)C(=O)OCCOC(=O)CC(C)=O`, the Potency result in test [1], in test [2], in [8], in test [5], in test [9] and in test [6] was “inactive” in each case. The outcome in test [10] was inactive.
